# Shown are actives, neighbours in structure and some others; about 6.4% of the full set was active somewhere.
# KinaseGlo FLuc = Counterscreen for Luciferase (Kinase-Glo TM) Inhibition; hit rate 0.28% among 200,000; Kinase-Glo luciferase, ATP luminescence, 8 min; Potency, µM (doses to about 38.3 µM), hits mostly inhibitors; AID 1379, 2008; also: nearly all actives have a fitted effect of over 60% in size
#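 Recombinant Kinase-Glo luciferase, 10 uM ATP (linear range), luciferin; imidazole pH 7.2 / KCl / MgCl2 / Tween / BSA buffer; 8 min RT; luminescence.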
# VP16 counter = VP16 counterscreen qHTS for inhibitors of ROR gamma transcriptional activity. Drosophila S2 Gal4-VP16 UAS-luciferase, luminescence, 20 h. Potency, µM (doses to about 53.6 µM), usual class: inhibitors. hit rate 3.5% among 310,000;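 also: Gal4-VP16 expression switched on by copper sulfate through the metallothionein promoter; nearly all actives have a fitted effect of over 50% in size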
# RORgamma inh = qHTS for inhibitors of ROR gamma transcriptional activity; Nuclear receptor ROR-gamma (Mus musculus), P51450; Drosophila S2 Gal4-RORgamma UAS-luciferase reporter, 20 h; Potency, µM (titrated, usually from 53.6 µM), actives largely listed as inhibitors; hit rate 5.4% among 310,000; AID 2551, 2010; also: nearly all actives have a fitted effect of over 60% in size
# Target sequence (P51450 whole entry, looked up, the tested form may be a part): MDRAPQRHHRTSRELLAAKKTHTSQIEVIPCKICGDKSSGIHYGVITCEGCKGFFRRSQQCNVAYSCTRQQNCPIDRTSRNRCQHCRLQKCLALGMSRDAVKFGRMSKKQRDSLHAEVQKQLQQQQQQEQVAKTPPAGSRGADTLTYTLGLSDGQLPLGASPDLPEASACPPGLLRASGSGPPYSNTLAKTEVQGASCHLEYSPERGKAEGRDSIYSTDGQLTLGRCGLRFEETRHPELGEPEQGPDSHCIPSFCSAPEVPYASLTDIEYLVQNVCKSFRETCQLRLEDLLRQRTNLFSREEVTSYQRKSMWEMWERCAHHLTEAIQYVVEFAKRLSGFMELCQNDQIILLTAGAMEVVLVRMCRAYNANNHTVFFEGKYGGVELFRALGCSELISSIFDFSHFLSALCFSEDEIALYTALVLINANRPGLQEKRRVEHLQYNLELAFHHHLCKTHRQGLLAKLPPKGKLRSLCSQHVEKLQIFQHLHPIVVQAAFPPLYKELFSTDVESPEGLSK
#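 Drosophila Schneider cells stably carrying a metallothionein-driven Gal4 DBD–ROR gamma fusion and a UAS-Photinus luciferase reporter were exposed to compound for 1 hr, then induced with copper sulfate (700 uM final) for 20 hr at ambient temperature before luminescence reading.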
# Numbers stand for hits; i = inactive; ? = inconclusive; nt = no result shown; [ ] = another dose, or the depositor's remark. Calls follow the shape of the dose curve; as a rule, active = well fitted curve in the direction sought with a large enough effect; inconclusive = small, poorly fitted or top-dose-only effect, or another doubt; inactive = no such curve, though single readings can be large; an effect the other way counts as inactive or inconclusive.
SMILES,KinaseGlo FLuc,VP16 counter,RORgamma inh
CN(C)C(=O)c1ccc(-c2ccc3ncnc(NCc4ccccc4)c3c2)cc1,nt,i,i
COc1ccc2c(c1)CCc1sc(NC(=O)c3ccc(C)cc3)nc1-2,i,1µM,0.141µM
COc1ccc(CN2CCN(C(=O)CC(C)C)CC2)c(OC)c1OC,i,i,i
COc1ccc(C(=O)NCCNc2nc3cc(C)c(C)cc3cc2C)cc1,nt,i,i
COc1ccc(C(=O)CCC(=O)O)cc1,i,i,i
COc1ccc(CNc2ncnc3ccc(-c4ccc(N(C)C)cc4)cc23)c(OC)c1,nt,i,?
CC1CC(O)CC(C)(C)C1 (centres undefined),nt,i,i
CC(=O)c1ccc(OC(=O)CCc2ccccc2)cc1,nt,i,i
CCCc1nnc(SCC(=O)Nc2cccc(C(F)(F)F)c2)o1,nt,i,i
COc1ccc(NC(=O)NC2CCCCCCC2)cc1,nt,i,i
O=C(O)c1ccc(Sc2nnc3ccccn23)c([N+](=O)[O-])c1,nt,i,i
CN(CCCNC(=O)Cn1cccc1C(=O)c1ccccc1)C1CCCCC1,nt,i,i
Cc1ccc(O)c(C2=Nc3ccccc3N=C(c3cccs3)C2)c1,i,?,?
COC(=O)N1[C@H](C)C=C[C@]1(Cc1ccccc1)C(=O)NCc1ccc(N(C)C)cc1,i,i,i
NS(=O)(=O)c1ccc(NC(=S)Nc2ccc(OCc3ccccc3)cc2)cc1,nt,i,i
CCCc1[nH][nH]c(=O)c1C(c1cccc(Cl)c1)C(C#N)C#N (centres undefined),i,i,i
Cc1cc2ccccc2n2c(SCC(=O)N3CCc4ccccc4C3)nnc12,i,17.8µM,?
COc1ccc2c(c1)cc(C(=O)N/N=C/c1c(O)c(C(=O)O)cc3ccccc13)n2C,nt,18µM,11µM
COc1ccc(CN(C(=O)c2snc(C(N)=O)c2N)C(C)C(=O)NCc2ccc(F)cc2)cc1 (centres undefined),nt,i,i
CCCCCCCC(=O)NNC(=O)Cc1ccccc1,i,i,i
CS/C(N)=N/N=C/c1cc(C)ccc1O,nt,5µM,0.32µM
COc1ccc(CNc2ncncc2-c2ccc(N(C)C)cc2)c(OC)c1,nt,i,i
Clc1ccc(-c2nnc(Sc3nc4ccccc4o3)c3ccccc23)cc1,i,?,6.3µM
OC[C@@H]1O[C@H](OC2[C@@H](O)[C@@H](O)[C@@H](O)O[C@@H]2CO)[C@H](O)[C@@H](O)[C@@H]1OC1O[C@H](CO)[C@@H](O)[C@H](O)[C@@H]1O (some centres undefined),nt,i,i
O=C(N/N=C/c1cccc([N+](=O)[O-])c1)C1COc2ccccc2O1 (centres undefined),nt,i,i
SMILES,KinaseGlo FLuc,VP16 counter,RORgamma inh
O=C(N/N=C/c1cccc(O)c1)NC1CCCCC1,i,i,?
COc1cc(Cl)c(C)cc1NC(=O)CSc1cc(Cl)ccc1Cl,i,i,i
Cc1cc(C)n(-c2nc(NCCCO)c3c4c(sc3n2)CCCC4)n1,i,2.82µM,1.58µM
CN1C(=O)/C(=C/c2ccccc2OCc2ccccc2F)NC1=S,i,i,1.6µM
O=c1ccc(N=Nc2ccccc2)ccc1O,nt,3.5µM,?
CNC(=S)N/N=C/c1cn(Cc2c(F)cccc2Cl)c2ccccc12,i,5.01µM,0.447µM
NC(N)=N/N=C(/c1ccccc1)c1ccc(O)cc1O,i[7.66 µM],nt,nt
COc1c(C)cccc1C(=O)NC(=S)Nc1ccccc1N1CCCC1,nt,20µM,10µM
COc1cccc(C(=O)O/N=C(\N)c2ccccn2)c1OC,nt,i,?
COc1ccc(C)cc1S(=O)(=O)N(C)CC(=O)N1CCCC1,nt,i,i
CCC(Oc1ccccc1)C(=O)O/N=C(\N)c1ccc(OC)c(OC)c1 (centres undefined),i,i,i
CCCCCCCCn1c(=O)c(C(=O)OC)c(N)c2ccccc21,nt,4.5µM,3.2µM
COc1ccc2[nH]c(-c3ccc(C)cc3)cc(=O)c2c1,i,7.94µM,10µM
O=C(N/N=C\c1ccc[nH]1)C1COc2ccccc2O1 (centres undefined),nt,?,11µM
CCCN1Cc2cccc(C(=O)NCCc3ccccc3)c2C1=O,nt,i,i
OCCSCc1ccccc1,i[7.66 µM],nt,nt
O=P1(O)Oc2c(c(-c3ccccc3)cc3ccc4ccccc4c23)-c2c(-c3ccccc3)cc3ccc4ccccc4c3c2O1,i,i,i
COc1cc(/C=C2/C(=O)ON=C2C)cc(Cl)c1O,nt,?,13µM
O=C(COC(=O)c1ccc(O)cc1)Nc1cccc(S(=O)(=O)NC2=NCCCCC2)c1,nt,i,i
COc1ccccc1CNC(=O)[C@H](Cc1c[nH]c2ccccc12)NC(=O)[C@@H]1Cc2ccccc2CN1,nt,i,i
CC(C)C(=O)N1CCN(c2nc(-c3ccc(Cl)cc3)cs2)CC1,i,i,i
COC(=O)C1=C(CN2CCCc3ccccc32)NC(=O)NC1c1ccc(F)cc1 (centres undefined),i,?,1.41µM
COC(=O)c1cc(=O)n(CCc2ccc(OC)c(OC)c2)c(=Nc2ccc(F)c(Cl)c2)s1,i,?,17.8µM
Cn1c(C(=O)c2ccccc2[N+](=O)[O-])nc2ccccc21,i,i,i
CCCCC[C@H](O)/C=C/C=C/C/C=C\CCCC(=O)O,i,i,i
SMILES,KinaseGlo FLuc,VP16 counter,RORgamma inh
O=C1CCCc2ccccc2N1Cc1ccccc1Cl,i,i,i
COc1ccc(C(=O)O)cc1NC(=S)NC(=O)Cc1ccc(Cl)cc1,nt,i,i
COc1ccc(-n2c(COc3ccc(C)cc3)nnc2SCC(N)=O)cc1,i,i,11µM
COc1ccc(C)cc1NC(=S)N1CCN(S(C)(=O)=O)CC1,i,i,i
COc1cccc(C(=O)O/N=C(\N)c2ccccn2)c1,nt,14µM,?
Nc1ccc(C#Cc2ccccc2)cc1,i,i,i
O=C(N/N=C/c1ccc([N+](=O)[O-])o1)c1cc(-c2cccc(Br)c2)nc2ccccc12,i,?,3.16µM
COc1ccccc1C(=O)NC(=S)Nc1ccc(N2CCOCC2)c(Cl)c1,i,?,i
Cc1c(C(=O)OCC(=O)Nc2ccc(C(=O)N(C)C)cc2)oc2ccccc12,nt,i,i
Cc1ccc2nc(C)c3c(c2c1)N(c1ccc(F)cc1)CC3,nt,i,i
COc1ccc(/C=N/NC(=O)CCC(=O)Nc2ccccc2)cc1OC,i,i,i
CCOC(=O)c1c(S(=O)(=O)N2CCN(Cc3ccccc3)CC2)c(C)n(C)c1C,nt,i,i
Cn1c(N)c(C(=O)CSc2nc3ccccc3c(=O)n2Cc2ccccc2)c(=O)n(C)c1=O,nt,i,i
CC(C)Cn1cnc2c1c(=O)[nH]c(=O)n2Cc1ccccc1,nt,i,i
Cc1ccc(S(=O)(=O)Oc2ccccc2/C=N/NC(=O)c2c(Cl)cnn2C)cc1,i,?,3.2µM
Cc1cccc(NC2=NC(=S)N(c3ccc(C(=O)O)cc3)C23CCCCC3)c1,i,i,i
Cc1cc(C)n(CCC(=O)N/N=C/c2c(O)ccc3ccccc23)n1,nt,?,1.1µM
